# Inconclusive results are not listed. Where a call stands in place of a potency, no number is given. Active and inactive are the calls of the source. Calls come from the whole dose curve; as a rule, active = well fitted inhibition curve with a large enough effect; inconclusive = small, poorly fitted or top-dose-only effect; inactive = flat fitted curve, though single readings scatter.
# Target: Calcium and integrin-binding protein 1 (Homo sapiens) (UniProt Q99828)
# Test: Primary qHTS for Identification of Calcium Integrin Binding Protein 1 (CIB1) Competitor (AID 1508620);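 note: GST tagged CIB1 binding a fluorescein labelled alphaIIb integrin peptide tracer; top concentration of the series differs between compounds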
# Conditions: CIB1-GST / FITC-alphaIIb peptide fluorescence polarization; series mostly up to 114 µM
# Procedure, shortened: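 Fluorescence polarization competition: CIB1-GST (1 uM final) preincubated with compound 15 min at room temperature, then FITC-labeled alphaIIb peptide (100 nM final) added for another 15 min. Polarization read at Ex 480/Em 540.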
# Chain of Calcium and integrin-binding protein 1 (Homo sapiens) (Q99828 whole entry, looked up): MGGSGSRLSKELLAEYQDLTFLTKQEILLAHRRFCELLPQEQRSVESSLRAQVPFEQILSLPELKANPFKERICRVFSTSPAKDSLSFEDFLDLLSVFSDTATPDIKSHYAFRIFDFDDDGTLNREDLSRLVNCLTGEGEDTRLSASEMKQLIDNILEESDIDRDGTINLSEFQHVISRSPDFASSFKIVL
row,Compound,Potency
1,O=C1CCCC2=C1C(c1cccc(Oc3ccccc3)c1)N=C(Nc1nc3ccccc3o1)N2 (centres undefined),inactive
2,COc1cc(C2Nc3ccccc3C(=O)N2Cc2ccccc2)ccc1OCc1ccc(NC(C)=O)cc1 (centres undefined),inactive
3,COc1cccc(NC(=O)C(OC(=O)CNC(=O)c2ccccc2)c2ccccc2)c1 (centres undefined),inactive
4,COc1ccc(NC(=O)CN2C(=O)N/C(=C\c3cccn3-c3ccc(C(=O)NC#N)cc3)C2=O)cc1,inactive
5,CC(=O)NC(c1cc(Cl)c2cccnc2c1O)C1CC1 (centres undefined),inactive
6,O=C(Nc1ccc(Cl)c(Cl)c1)Nc1cccc(-c2ccncc2)n1,inactive
7,CC(C)c1ccccc1-c1nccc(NCc2ccc(-c3cccnc3)cc2)n1,inactive
8,O=C(Nc1ccccc1)Nc1nc(Nc2cc(F)cc(F)c2)nc(NC2CCCC2)n1,inactive
9,O=C1c2ccccc2NC(c2ccc(-c3ccc(F)cc3)o2)N1O (centres undefined),inactive
10,O=C(Nc1ccccn1)c1sc2ccccc2c1Cl,inactive
11,CONC(=O)C[C@@H](C#N)NC(=O)[C@@H]1CCCN1C(=O)[C@@H](NC(=O)c1ccc(N)c(Cl)c1)C(C)(C)C,inactive
12,Cc1ccc(NS(=O)(=O)c2ccc3c(c2)oc(=O)n3C)cc1C,inactive
13,O=C1CCCC2=C1C(c1[nH]ncc1Cl)NC(=NCc1ccccc1)N2 (centres undefined),inactive
14,Fc1cc(Nc2nc(-c3ccncc3)nc3ccccc23)ccc1-c1ccncc1,inactive
15,O=C(CNC(=O)c1ccc(C(F)(F)F)cc1)OC(C(=O)Nc1cc(C(F)(F)F)ccc1Cl)c1ccccc1 (centres undefined),inactive
16,FC(F)(F)c1ccccc1-c1nc(NCc2ccc(-c3ccc4c(c3)OCO4)cc2)c2ccccc2n1,inactive
17,COc1cccc(CC(=O)Nc2nc(-c3ccc4c(c3)CCN4C(=O)c3ccccc3C)c(C)s2)c1,inactive
18,O=C(Nc1cncc(-c2cccc3ccccc23)c1)c1cccs1,inactive
19,O=S(=O)(Nc1cccc2cccnc12)c1ccccc1,inactive
20,O=C1CCCC2=C1C(c1[nH]ncc1Cl)NC(=NCc1nccs1)N2 (centres undefined),inactive

row,Compound,Potency
1,Cc1nc(CNc2ncnc3ccc(-c4ccoc4C)cc23)cs1,inactive
2,COc1ccc(C2=Nn3c(nnc3-c3cc(OC)ccc3OC)SC2)cc1,inactive
3,Clc1ccccc1CSc1nc2ncc(Br)cc2[nH]1,inactive
4,Cc1ccc(NS(=O)(=O)c2ccc(-c3ccccc3)cc2)cc1C,inactive
5,COc1ccc(OC)c(-c2nnc3n2N=C(c2ccccc2OC)CS3)c1,inactive
6,CCOc1ccc(CCNC(=O)c2cc3sccc3n2CCN2CCN(C)CC2)cc1OCC,inactive
7,CC(=O)Nc1ccc(C(=O)Nc2ccc(-c3nc4ccccc4[nH]3)cc2)cc1,inactive
8,N#Cc1nc(Nc2cccc(Cl)c2)nc(NC2CCCC2)n1,inactive
9,C(=C\c1cccs1)/c1cccnc1,inactive
10,S=C(Nc1cc(Cl)ccn1)N1CCN(c2ccc(Cl)cc2Cl)CC1,inactive
11,COc1cccc(C2c3c(ncn(-c4ccc(-c5ccccc5)cc4)c3=N)Oc3ccc4ccccc4c32)c1 (centres undefined),inactive
12,NC(=O)c1ccccc1C[C@H](C(=O)O)N1C(=O)c2ccc(C(=O)O)cc2C1=O,inactive
13,Cn1nnnc1Sc1ncnc2scc(-c3cccc(N)c3)c12,inactive
14,c1nc(NCC2CC2)c2cc(-c3ccc4c(c3)OCO4)ccc2n1,inactive
15,COc1ccc(-c2nc3ccc(Cl)cc3c(=O)n2Cc2ccccc2)cc1COc1ccc(NC(C)=O)cc1,inactive
16,N#CN/C(=N\c1nnc(-c2ccncc2)s1)Nc1ccc(F)c(C(F)(F)F)c1,inactive
17,O=C(Nc1ccc(N2CCOCC2)c(F)c1)Nc1nnc(-c2ccncc2)s1,inactive
18,COc1ccc(C2=Nn3c(nnc3-c3ccccc3C)SC2)cc1OC,inactive
19,CC(C)(C)OC(=O)N1CCN(c2ccc(NCc3ccc(-c4ccc(C(C)(C)C)cc4)o3)cc2)CC1,inactive
